IDE exosite FP = exo-site inhibitors of human IDE, primary screen, biochemical, fluorescence anisotropy, probe displacement; Insulin-degrading enzyme (Homo sapiens), P14735; purified IDE, FL-6b probe fluorescence polarization; hits give low values; z-score at 20 µM; 17,000 tested, 6.3% active; AID 1259349, 2017;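 active means z-score of -3 or lower, meaning strong loss of probe binding signal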;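 further: His-tagged human IDE residues 42-1019 made in E. coli with 30 nM FL-6b probe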
Large screens that a line does not name were inactive. The full list was thinned out, with hits kept by preference.

O=C(CC1CC1)N1CC(=O)N2[C@@H](CO)[C@@H](c3ccc(C#Cc4ccc(F)cc4)cc3)[C@@H]2C1	none
C[C@H]1CC=CC[C@H](c2cccc(Cl)c2)NC(=O)[C@@H](Cc2ccccc2)N(C)C(=O)c2ccccc2O1 (mixture of isomers)	none
O=C(Nc1ccc(F)cc1)N1C[C@@H]2N[C@H](C1)C2c1ccc(/C=C/c2ccccc2)cc1 (stereo partly drawn)	none
O=C(NC[C@H]1[C@H](c2ccccc2)[C@@H](CO)N1CC1CC1)C1CC1	none
CO[C@H]1CN(C)C(=O)c2cc(NC(=O)c3ccc(Oc4ccccc4)cc3)ccc2OC[C@@H](C)NC[C@H]1C	IDE exosite FP -7.9
CN(C)CC(=O)N1[C@H](CO)[C@H](c2ccc(/C=C/c3ccccc3)cc2)[C@@H]1C#N	none
OC[C@@H]1[C@@H](c2ccc(-c3ccccc3F)cc2)[C@H]2CN(Cc3ccncc3)CCCCN12	none
O=C(Nc1ccccc1)N1CCCCN2[C@@H](CO)[C@H](c3ccc(C#Cc4ccccc4)cc3)[C@@H]2C1	none
Cc1nn(C)cc1NC(=O)C[C@H]1CC[C@@H]2[C@@H](COc3ccc(NC(=O)c4cccc(F)c4)cc3C(=O)N2C)O1	none
CNC[C@H]1OCc2cn(nn2)CCCC(=O)N([C@H](C)CO)C[C@@H]1C	none
CC(C)(C)[S@](=O)N1Cc2cc(C(=O)NCCc3ccncc3)nc(-c3cccc(-c4cccc(C#N)c4)c3)c2[C@@H]1CCO	none
CN(C)CC(=O)N1CC(=O)N2[C@@H](CO)[C@H](c3ccc(/C=C/c4ccccc4)cc3)[C@@H]2C1	IDE exosite FP -4.2
O=C(Nc1cc(F)ccc1F)N1CC(=O)N2[C@H](C1)[C@H](c1ccc(-c3ccc(F)cc3)cc1)[C@@H]2CO	none
COc1ccccc1C#Cc1ccc([C@@H]2[C@@H](CO)N3CCCCN(CCC(F)(F)F)C[C@H]23)cc1	none
CC(C)C#Cc1ccc([C@H]2[C@H](CO)N3C(=O)CN(C(=O)c4ccc5c(c4)OCO5)C[C@@H]23)cc1	none
COc1cccc(C#Cc2ccc([C@@H]3[C@H]4CN(C(=O)Cc5cccnc5)CC(=O)N4[C@H]3CO)cc2)c1	IDE exosite FP -5
COc1ccc2c3c([nH]c2c1)[C@@H](CO)N(C(=O)C1CCCCC1)CC31CN(S(C)(=O)=O)C1	none
COCCN(C[C@@H]1[C@@H](c2ccccc2)[C@H](CO)N1C(C)=O)C(=O)c1ccncc1	none
O=C1CN(S(=O)(=O)Cc2ccccc2)C[C@@H]2[C@@H](c3ccc(C#Cc4cccc(F)c4)cc3)[C@H](CO)N12	none
COc1ccc(NC(=O)N2CCCCN3[C@H](CO)[C@H](c4ccc(-c5ccccc5F)cc4)[C@H]3C2)cc1	none
COCC(=O)N1CCC2(CC1)CN(Cc1ccccc1Cl)[C@H](CO)c1[nH]c3cc(OC)ccc3c12	none
C[C@@H]1CCCCO[C@H](CN(C)S(=O)(=O)c2ccc(F)cc2)[C@H](C)CN([C@H](C)CO)C(=O)c2cc(N(C)C)ccc2O1	none
O=C(NC1CCCCC1)N1CC(=O)N2[C@H](C1)[C@H](c1ccc(-c3ccncc3)cc1)[C@@H]2CO	none
COc1cccc(S(=O)(=O)N2CCCCN3[C@H](CO)[C@H](c4ccc(-c5cncnc5)cc4)[C@H]3C2)c1	none
CCS(=O)(=O)N1CCCCN2[C@H](C1)[C@@H](c1ccc(-c3ccccc3C)cc1)[C@@H]2CO	IDE exosite FP -8.77
O=C(NC[C@@H]1[C@@H](c2ccccc2)[C@@H](CO)N1CC1CCCC1)c1ccncc1	none
CO[C@@H]1CN(C)C(=O)c2ccc(NS(C)(=O)=O)cc2OC[C@H](C)N(CC2CC2)C[C@H]1C	none
O=C(N[C@H]1C=C[C@@H](CC(=O)N2CCN(c3ccccc3)CC2)O[C@H]1CO)c1ccccc1	none
Cc1cccc(-c2ccc([C@@H]3[C@H]4CN(C(=O)c5cccnc5)CC(=O)N4[C@H]3CO)cc2)c1	IDE exosite FP -18
CN(C)C(=O)C[C@@H]1C[C@@H]2c3cc(NC(=O)c4cccnc4)ccc3O[C@@H]2[C@H](CO)O1	none
N#C[C@@H]1[C@H](c2ccc(C3=CCCC3)cc2)[C@@H](CO)N1C(=O)C1CCCC1	none
COc1ccc2c3c([nH]c2c1)[C@H](CO)NCC31CCN(C(=O)c2ccccc2)CC1	none
O=C(NC1CCCCC1)N1CC(=O)N2[C@@H](CO)[C@H](c3ccc(-c4ccccc4)cc3)[C@@H]2C1	none
COc1ccccc1-c1ccc([C@@H]2[C@H](C#N)N(C(=O)CN(C)C)[C@H]2CO)cc1	IDE exosite FP -5.1
O=C(NC[C@@H]1[C@H](c2ccccc2)[C@@H](CO)N1Cc1cccnc1)c1ccccn1	none
COCC(=O)N1CCC2(CC1)CN(Cc1ccccc1Cl)[C@@H](CO)c1[nH]c3cc(OC)ccc3c12	IDE exosite FP -3.6
Cc1ccc(-c2ccc([C@@H]3[C@H](CO)N4C(=O)CN(C(=O)c5ccccc5)C[C@@H]34)cc2)cc1	none
CCCNC(=O)N1CC(=O)N2[C@H](CO)[C@H](c3ccc(-c4ccc(F)cc4)cc3)[C@@H]2C1	none
COc1cccc(C#Cc2ccc([C@@H]3[C@H](CO)N4C(=O)CN(C(C)=O)C[C@@H]34)cc2)c1	IDE exosite FP -15.3
C/C=C/c1ccc(C2[C@H]3CNC[C@@H]2N3Cc2cc(OC)cc(OC)c2)cc1 (stereo partly drawn)	none
O=C(C[C@H]1CC[C@H]2[C@@H](COC[C@H](O)CN2C(=O)c2ccncc2)O1)Nc1ccc(-c2ccccc2)cc1	none
N#C[C@H]1N[C@@H](CO)[C@@H]1c1ccc(-c2ccccc2F)cc1	none
O=C(Cc1ccccc1)N1CC(=O)N2[C@H](CO)[C@@H](c3ccc(C#Cc4ccccc4)cc3)[C@@H]2C1	none
CNC(=O)C[C@@H]1CC[C@H]2[C@H](COc3ccc(NS(=O)(=O)c4ccc(F)cc4)cc3C(=O)N2C)O1	none
COc1ccc(C#Cc2ccc([C@H]3[C@@H](CO)N4C(=O)CN(C(=O)C5CCOCC5)C[C@H]34)cc2)cc1	none
O=C(NCC[C@@H]1CC[C@H](NC(=O)C2CCOCC2)[C@@H](CO)O1)c1cc(Cl)cc(Cl)c1	none
O=C(NC[C@@H]1N[C@@H](CO)[C@@H]1c1ccc(-c2ccccc2F)cc1)c1ccccn1	IDE exosite FP -4.5
OC[C@@H]1[C@H](c2ccc(-c3ccccc3)cc2)[C@H]2CN(Cc3ccccn3)CCCCN12	none
CCS(=O)(=O)N1CCCCN2[C@@H](CO)[C@H](c3ccc(-c4ccccc4F)cc3)[C@@H]2C1	none
CN(C)CC(=O)N1[C@H](C(=O)Nc2nccs2)[C@@H](CO)[C@@H]2Cn3c(ccc(C4=CCCCC4)c3=O)[C@@H]21	none
O=C(c1ccncc1)N1CCCCN2[C@H](C1)[C@H](c1ccc(C#Cc3ccccn3)cc1)[C@@H]2CO	none
COc1cccc(CN2CC3(C2)CN(S(C)(=O)=O)[C@H](CO)c2[nH]c4cc(OC)ccc4c23)c1	none
CC(C)NC(=O)N1CCCCN2[C@H](C1)[C@@H](c1ccc(C#C[C@H](C)O)cc1)[C@@H]2CO	none
CS(=O)(=O)N1CCCCN2[C@H](C1)[C@@H](c1ccc(C#Cc3ccccn3)cc1)[C@@H]2CO	IDE exosite FP -3.3
CCC(=O)NC[C@H]1[C@@H](c2ccc(-c3ccc(OC)cc3)cc2)[C@@H](CO)N1C(C)=O	none
O=C(NC[C@H]1N[C@H](CO)[C@@H]1c1ccc(-c2cncnc2)cc1)C1CC1	none
CCCC(=O)N1CC2(C1)CN(Cc1ccccc1F)[C@@H](CO)c1c2c2ccc(OC)cc2n1C	none
CC(=O)N1[C@H](CO)[C@@H](c2ccccc2)[C@@H]1CN(CC1CCC1)C(=O)CC1CC1	none
Cc1cccc(-c2ccc([C@@H]3[C@@H](CO)N4C(=O)CN(C(=O)c5ccccc5)C[C@@H]34)cc2)c1	IDE exosite FP -5.2
CCCNC(=O)N1[C@H](CO)[C@H](c2ccccc2-c2ccc(C)cc2)[C@@H]1C#N	none
O=C(Nc1cc(F)ccc1F)N1CCCCN2[C@H](C1)[C@@H](c1ccc(-c3cncnc3)cc1)[C@@H]2CO	none
CN(C)CC(=O)N1[C@H](CO)[C@H](c2ccc(-c3ccccc3F)cc2)[C@@H]1C#N	none
